Results from article PMC4552634, “A New Set of Chemical Starting Points with Plasmodium falciparum Transmission-Blocking Potential for Antimalarial Drug Discovery” (PLoS ONE, 2015).
Hit rate of the full screen: of about 13,000 compounds, about 3,200 (25%) showed an effect of 50% or more. The list shows a part of the results.

tested on: P. falciparum stage V gametocytes; design: BacTiter-Glo ATP luminescence viability of purified stage V gametocytes in 384-well plates, per cent inhibition versus DMSO; settings: 48 h, 5 µM; inhibitor

Question: COc1cc2nc(N3CCC(c4ccccc4)CC3)nc(NCc3ccc(=O)[nH]c3)c2cc1OC [TCMDC-136497] was tested. Which “% Inhibition” value did it give?
Answer: -1.844%

Question: With Clc1ccccc1OCc1ccccn1 [TCMDC-125865] as the molecule, how does the “% Inhibition” value read?
Answer: -0.5645%

Question: Which “% Inhibition” value does the source give for CC(C)c1sc(-c2ccc(C(C)(C)C)cc2)nc1C(=O)NCCCN1CCCC1=O [TCMDC-133691] here?
Answer: 25.46%

Question: For CN1CCC(N2CCN(Cc3cccc(-c4ccc(-c5nc6ccccc6[nH]5)cc4)c3)CC2)CC1 [TCMDC-133850], which “% Inhibition” value is on record?
Answer: 29.34%

Question: Which “% Inhibition” value does the source give for O=C(c1ccc(Cl)cc1Cl)N1CCCC(C(F)(F)F)C1 (stereo not drawn) [TCMDC-123721] here?
Answer: 22.72%

Question: Which “% Inhibition” value does the source give for CC(C)(C)c1ccc(CN2CCC(NC(=O)c3cc(-c4cccc(C(F)(F)F)c4)cs3)C2)cc1 (stereo not drawn) [TCMDC-134475] here?
Answer: 53.3%

Question: For CC(Cc1ccc(OCCOc2ccccc2)cc1)NCC(O)c1cccc(C(F)(F)F)c1 (stereo not drawn) [TCMDC-131510], which “% Inhibition” value is on record?
Answer: 16.36%

Question: How did the “% Inhibition” value turn out when COc1ccc(-c2ccc(NC(=O)c3cccc(Cl)c3)cc2)cc1CN1CCCC1 [TCMDC-132525] was run?
Answer: 40.62%

Question: COCCCNc1nc2cc(OC)c(OC)cc2c2nc(-c3ccccc3)nn12 [TCMDC-124408] was tested. Which “% Inhibition” value did it give?
Answer: 0.2335%

Question: With COc1ccccc1CNC(=O)C(=O)Nc1c(-c2ccccc2)[nH]c2ccccc12 [TCMDC-124999] as the molecule, how does the “% Inhibition” value read?
Answer: -88.11%

Question: For Cc1cccc2[nH]c(-c3ccc(-c4cccc(CN5CCN(c6ccncc6)CC5)c4)cc3)nc12 [TCMDC-132913], which “% Inhibition” value is on record?
Answer: 17.14%

Question: How did the “% Inhibition” value turn out when Cc1ccc(S(=O)(=O)NC2CCN(CCNC(=O)Nc3cc(C)nc4ccccc34)C2)cc1 (stereo not drawn) [TCMDC-136143] was run?
Answer: 91.8%

Question: For Cc1cc(C)cc(Oc2c(C(F)(F)F)oc3c(CN4CC(C)OC(C)C4)c(O)ccc3c2=O)c1 (stereo not drawn) [TCMDC-125695], which “% Inhibition” value is on record?
Answer: -2.168%

Question: Which “% Inhibition” value does the source give for Cc1cc(-c2nc3ccc(C(=O)NCc4ccccc4)cc3n2C2CCN(C(=O)c3ccc(-c4ccccc4)cc3)CC2)ccn1 [TCMDC-135884] here?
Answer: 25.38%

Question: COc1nc2c(CCN3CC[C@@H](NCc4cc(C#N)c5c(c4)CCO5)[C@@H](O)C3)ccnc2cc1F [TCMDC-135964] was tested. Which “% Inhibition” value did it give?
Answer: 90.2%

Question: For CCCCCCCCN1CCN(CCCCCCNc2c3ccccc3nc3ccccc23)CC1 [TCMDC-138015], which “% Inhibition” value is on record?
Answer: 122.1%

Question: With CC(C)(Oc1ccc(Cl)cc1)C(=O)NCCC1CCN(CCCCCNC(=O)/C=C/c2ccc(Cl)c(Cl)c2)CC1 [TCMDC-140004] as the molecule, how does the “% Inhibition” value read?
Answer: 87.45%

Question: How did the “% Inhibition” value turn out when Cc1ccc(-n2nc(C)c3c2NC(=O)CSC3c2ccsc2)cc1 (stereo not drawn) [TCMDC-124763] was run?
Answer: 18.54%

Question: Which “% Inhibition” value does the source give for COc1cc(F)c2nccc([C@@H](O)CN3CCC(NCc4ccc5c(n4)NC(=O)CS5)CC3)c2c1 [TCMDC-141566] here?
Answer: 6.174%

Question: CCn1ccc2c(N3CCCCS3(=O)=O)cc(C(=O)N[C@@H](Cc3ccccc3)[C@H](O)CNC(C)(C)CCCC(C)C)cc21 [TCMDC-135311] was tested. Which “% Inhibition” value did it give?
Answer: 61.66%

Question: How did the “% Inhibition” value turn out when OCCN1CCN(Cc2ccc(-c3cccc(-c4nc5ccc(F)cc5[nH]4)c3)cc2)CC1 [TCMDC-133032] was run?
Answer: -6.536%

Question: Which “% Inhibition” value does the source give for Cc1csc(-c2ccc3[nH]cc(C4=CCN(C)CC4)c3c2)n1 [TCMDC-132040] here?
Answer: -6.013%

Question: Which “% Inhibition” value does the source give for COc1ccccc1-n1c(SCC(=O)c2ccc3c(c2)CC(=O)N3C)nnc1-c1cccs1 [TCMDC-124819] here?
Answer: 56.33%

Question: Which “% Inhibition” value does the source give for c1cc(-c2ccc(CN3CCCCC3)cc2)cc(-c2nc3ccccc3[nH]2)c1 [TCMDC-133917] here?
Answer: -5.733%

Question: Which “% Inhibition” value does the source give for COc1ccc(-c2cnc3[nH]cc(-c4ccc(CCC(=O)O)cc4)c3c2)cn1 [TCMDC-136240] here?
Answer: 35.75%

Question: Which “% Inhibition” value does the source give for O=c1cc(N2CCNCC2)c(Cl)nn1Cc1ccc(NS(=O)(=O)c2ccc(Oc3ccccc3)cc2)cc1 [TCMDC-141701] here?
Answer: 10.25%

Question: For O=C1CCCN1CCCNCc1ccc(-c2ccc(-c3nc4ccc(F)cc4[nH]3)s2)cc1 [TCMDC-132756], which “% Inhibition” value is on record?
Answer: -11.94%

Question: For CCCCc1cc(NCc2ccncc2)nc(Nc2ccccc2)n1 [TCMDC-133995], which “% Inhibition” value is on record?
Answer: 8.477%

Question: With CCCCCCCCOc1c(OCC)cc(Cc2cnc(N)nc2N)cc1OCC [TCMDC-137175] as the molecule, how does the “% Inhibition” value read?
Answer: -7.172%

Question: CCCC(CNCc1cccc(SC(F)(F)F)c1)CNc1cc(=O)c2ccccc2[nH]1 (stereo not drawn) [TCMDC-139431] was tested. Which “% Inhibition” value did it give?
Answer: 19.28%

Question: CCCC[C@@H](C(=O)NCCc1ccc(Cl)cc1)N1C(=O)CCC1C(=O)Nc1ccc(Cl)c(Cl)c1 (stereo partly drawn) [TCMDC-141410] was tested. Which “% Inhibition” value did it give?
Answer: 67.56%

Question: COC(=O)c1ccc2c(-c3nc4ccc(OC)cc4[nH]3)c[nH]c2c1 [TCMDC-135457] was tested. Which “% Inhibition” value did it give?
Answer: 32.14%

Question: For O=C(Nc1cccc(N2CCC(NCCCc3ccncc3)CC2)c1)c1cccc(C(F)(F)F)c1 [TCMDC-124659], which “% Inhibition” value is on record?
Answer: 7.336%

Question: For O=C(Cn1c(CCc2cccc(F)c2F)cc(=O)c2ccccc21)N(Cc1ccc(-c2ccc(C(F)(F)F)cc2)cc1)C1CCN(CCN2CCOCC2)CC1 [TCMDC-136026], which “% Inhibition” value is on record?
Answer: 47.65%

Question: For Oc1ccc2ccccc2c1C=NNc1nc(Nc2ccccc2)nc(Nc2ccccc2)n1 [TCMDC-125790], which “% Inhibition” value is on record?
Answer: 78.83%

Question: CCOCCCNc1nc2cc(OC)c(OC)cc2c2nc(-c3ccccc3)nn12 [TCMDC-124406] was tested. Which “% Inhibition” value did it give?
Answer: -8.61%

Question: For N=C(N)c1ccc(NC(=O)c2cc(Sc3ccc(O)c(C(=O)Nc4ccc(C(=N)N)cc4)c3)ccc2O)cc1 [TCMDC-136287], which “% Inhibition” value is on record?
Answer: -39.81%

Question: For O=C(Nc1ccc(N2CCCN(Cc3cccc(F)c3)CC2)cc1)c1ccccc1 [TCMDC-135014], which “% Inhibition” value is on record?
Answer: -40.3%

Question: Which “% Inhibition” value does the source give for CN(C)c1ccc(C=C2SC(=O)NC2=Nc2ccccc2)cc1 [TCMDC-123738] here?
Answer: 34.75%

Question: With COc1ccc2ncc(C#N)c(CCN3C[C@H](CNCc4ccccc4)[C@H](O)C3)c2n1 [TCMDC-136369] as the molecule, how does the “% Inhibition” value read?
Answer: 48.08%

Question: With CCN(CC)CCn1c(=N)n(CC(O)c2ccc(Cl)c(Cl)c2)c2ccccc21 (stereo not drawn) [TCMDC-124062] as the molecule, how does the “% Inhibition” value read?
Answer: 86.67%

Question: CS(=O)(=O)c1ccc(-c2cnc(N)c(-c3ccc(O)cc3)c2)cc1 [TCMDC-133348] was tested. Which “% Inhibition” value did it give?
Answer: 24.96%

Question: With Cc1cc(Cl)ccc1OC(C)C(=O)N1CCc2ccccc21 (stereo not drawn) [TCMDC-123620] as the molecule, how does the “% Inhibition” value read?
Answer: -14.46%

Question: With Cc1[nH]c(C)c(-c2ccc(Oc3ccc(Cl)cc3)cc2)c(=O)c1C [TCMDC-137378] as the molecule, how does the “% Inhibition” value read?
Answer: 85.12%

Question: CCN(CC)CCCNc1nccc(N2CCc3ncnc(Nc4ccc(OCc5cccc(F)c5)c(Cl)c4)c3C2)n1 [TCMDC-135406] was tested. Which “% Inhibition” value did it give?
Answer: 102.3%

Question: CCOC(=O)c1ccc(NC(=O)Nc2cccc(-c3cccc(-c4nc5ccccc5[nH]4)c3)c2)cc1 [TCMDC-133263] was tested. Which “% Inhibition” value did it give?
Answer: 2.081%

Question: With CC(=O)Nc1ccc(Cl)c(Cl)c1 [TCMDC-125481] as the molecule, how does the “% Inhibition” value read?
Answer: -1.69%

Question: How did the “% Inhibition” value turn out when O=C(/C=C/c1ccc(Cl)c(Cl)c1)NCCCCCN1CCC(NC(=O)Nc2cccc(Cl)c2)CC1 [TCMDC-135711] was run?
Answer: 59.36%

Question: For CCN(CC(C)O)C(=O)c1ccc(-c2cccc(-c3nc4cccc(C)c4[nH]3)c2)cc1 (stereo not drawn) [TCMDC-132502], which “% Inhibition” value is on record?
Answer: 84.23%

Question: For O=[N+]([O-])c1ccccc1/C=N/Nc1ccnc2ccc(C(F)(F)F)cc12 [TCMDC-142044], which “% Inhibition” value is on record?
Answer: -33.57%

Question: How did the “% Inhibition” value turn out when O=C(NCc1ccc(Cl)c(Cl)c1)c1cc(CNC2CCNCC2)ccc1O [TCMDC-140774] was run?
Answer: 49.2%

Question: Which “% Inhibition” value does the source give for O=C(c1cccc(-c2cccc(-c3nc4ccccc4[nH]3)c2)c1)N1CCCCC1CN1CCC(O)C1 (stereo not drawn) [TCMDC-132311] here?
Answer: -3.438%

Question: CNc1ccc(CNCc2cccc(-c3ccc(-c4nc5ccc(C(F)(F)F)cc5[nH]4)cc3)c2)cc1 [TCMDC-132982] was tested. Which “% Inhibition” value did it give?
Answer: -73.95%

Question: Which “% Inhibition” value does the source give for CN1CCN(Cc2cccc(-c3ccc4c(Nc5ccc(Oc6cccnc6)cc5)ccnc4c3)c2)CC1 [TCMDC-138489] here?
Answer: 97.22%

Question: With CCOC(=O)C(C(=O)OCC)c1nc(C)ns1 [TCMDC-131370] as the molecule, how does the “% Inhibition” value read?
Answer: 6.156%

Question: Which “% Inhibition” value does the source give for CC[C@H](C)[C@H](NC(=O)[C@H](CC1CCCCC1)[C@H](CC)N(O)C=O)C(=O)Nc1ccccn1 [TCMDC-137215] here?
Answer: 2.069%

Question: Which “% Inhibition” value does the source give for Nc1ncc(-c2cccc(CCN3CCOCC3)c2)cc1-c1nc2ccc(Br)cc2[nH]1 [TCMDC-133135] here?
Answer: 15.3%

Question: With Oc1ccccc1CN1CCCC(COC(c2ccc(F)cc2)c2ccc(F)cc2)C1 (stereo not drawn) [TCMDC-136037] as the molecule, how does the “% Inhibition” value read?
Answer: 28.2%

Question: With Nc1nc(N)c2c(Oc3cccnc3)cccc2n1 [TCMDC-137990] as the molecule, how does the “% Inhibition” value read?
Answer: -4.996%

Question: O=C(c1ccc(-c2ccccn2)s1)N1CCc2cc3nccc(N4CCN5CCC[C@H]5C4)c3cc21 [TCMDC-140047] was tested. Which “% Inhibition” value did it give?
Answer: 34.48%

Question: For CSCCCN1CCC(O)(c2ccc3oc(C(=O)Nc4ccc5sc(C)nc5c4)cc3c2)CC1 [TCMDC-124646], which “% Inhibition” value is on record?
Answer: 11.7%

Question: Which “% Inhibition” value does the source give for N=c1n(Cc2ccccc2)c2ccccc2n1CC(O)c1ccc(Cl)c(Cl)c1 (stereo not drawn) [TCMDC-124061] here?
Answer: 50.12%

Question: CC(C)C(=O)n1ncc2c3c(N)nc(N)nc3ccc21 [TCMDC-137841] was tested. Which “% Inhibition” value did it give?
Answer: -14.38%

Question: Cn1c(NC(=O)C2CCC(CNC(=O)c3ccc(O)c(-c4ccc(Cl)c(Cl)c4)c3)CC2)nc2ccccc21 (stereo not drawn) [TCMDC-140897] was tested. Which “% Inhibition” value did it give?
Answer: 13.96%

Question: C/C=C1/CN2CC[C@H]1C[C@H]2[C@H](O)c1ccnc2ccc(O)cc12 [TCMDC-138167] was tested. Which “% Inhibition” value did it give?
Answer: 19.07%

Question: Which “% Inhibition” value does the source give for CN(C)CCOc1cc(NC(=O)Nc2ccc(-c3ccncc3)c(C(F)(F)F)c2)ccc1Cl [TCMDC-139224] here?
Answer: -31.22%
